RGS4 inh: human RGS4 inhibition | P49798 | Transcreener GDP fluorescence polarization, RGS4-accelerated GTP hydrolysis | hit rate 0.039% among 390,000 | Potency, µM (titrated, usually from 114 µM), hits mostly inhibitors | AID 504845; note: nearly all actives have a fitted effect of over 75% in size
Target sequence (P49798 whole entry, looked up): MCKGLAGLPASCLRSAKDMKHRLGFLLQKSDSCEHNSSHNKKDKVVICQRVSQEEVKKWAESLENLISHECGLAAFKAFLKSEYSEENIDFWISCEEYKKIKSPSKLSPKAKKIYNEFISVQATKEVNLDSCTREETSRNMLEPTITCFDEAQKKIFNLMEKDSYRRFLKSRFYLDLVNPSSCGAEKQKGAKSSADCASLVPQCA
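MLSMR compounds (23 nl, pin-transferred) preincubated 10 min at room temperature with a 500nM (2x) first reagent, then RGS4 at 900nM (2x) plus Transcreener GDP mix added; fluorescence polarization (620/688 nm) read before and after 90 min at 30 °C.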
PTHR1 agonist: activates the human parathyroid hormone receptor PTHR1; Potency, µM (titrated, usually from 115 µM), most hits filed as activators; AID 743266; Q03431; hit rate 0.075% among 410,000; HEK293 GP2 PTHR1 cells, GloSensor cAMP luminescence, 1 h; note: nearly all actives have a fitted effect of over 55% in size
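HEK-293-derived GP2 cells expressing PTHR1 and a GloSensor cAMP reporter, 3,000/well, plated overnight, given luciferin plus IBMX (each 0.5 mM as added) for 1 h at 37 °C, then compound for 1 h at 37 °C. Luminescence was read after 15 min at room temperature.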
D3 ag: activates the human D3 dopamine receptor; D3R DiscoveRx beta-arrestin cells, luminescence, 90 min; max activation, %; hit rate 0.58% among 410,000; AID 652048; in the data active = max activation above about 30%
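Cells at 1500/well, incubated overnight, then treated with pinned compounds (dopamine as control) for 90 min at 37 degrees C. DiscoveRx reagent added for 30 - 60 minutes at room temperature; luminescence read.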
DRD3 antagonist: antagonists of human D3 dopamine receptor; P35462; D3R cells, DiscoveRx beta-arrestin luminescence, antagonist mode; active compounds read low; max response, negative = inhibition, %; hit rate 2.5% among 360,000; in the data active = max response below about -50%; inconclusive = no clear call, values can overlap the other calls
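Cells expressing the human receptor were seeded at 1500 cells/well, incubated overnight at 37 degrees C in 5% CO2, then exposed to library compounds with dopamine controls for 90 minutes at 37 degrees C before luminescent detection.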
BRCA1 expr act: increases BRCA1 expression; hit rate 1.1% among 380,000; Potency, µM (highest dose often 46.1 µM), hits mostly activators; MCF7-BRCA1-FFLuc reporter, luminescence, 48 h; response scale: scaled: vehicle 0%, 10 µM genistein 100%; note: nearly all actives have a fitted effect of over 80% in size
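Activators of BRCA1 expression were detected as increased firefly luciferase luminescence in engineered MCF7 cells after 48 h compound incubation. Signals were scaled to genistein 10 microM as full activation.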
B2AR arrestin: beta2AR (human) beta-arrestin recruitment activity; beta-arrestin recruitment to beta2AR, cell-based reporter; Potency, µM (highest dose often 46.1 µM), usual class: activators; hit rate 0.02% among 330,000; note: nearly all actives have a fitted effect of over 65% in size
Target sequence (P07550 whole entry, looked up): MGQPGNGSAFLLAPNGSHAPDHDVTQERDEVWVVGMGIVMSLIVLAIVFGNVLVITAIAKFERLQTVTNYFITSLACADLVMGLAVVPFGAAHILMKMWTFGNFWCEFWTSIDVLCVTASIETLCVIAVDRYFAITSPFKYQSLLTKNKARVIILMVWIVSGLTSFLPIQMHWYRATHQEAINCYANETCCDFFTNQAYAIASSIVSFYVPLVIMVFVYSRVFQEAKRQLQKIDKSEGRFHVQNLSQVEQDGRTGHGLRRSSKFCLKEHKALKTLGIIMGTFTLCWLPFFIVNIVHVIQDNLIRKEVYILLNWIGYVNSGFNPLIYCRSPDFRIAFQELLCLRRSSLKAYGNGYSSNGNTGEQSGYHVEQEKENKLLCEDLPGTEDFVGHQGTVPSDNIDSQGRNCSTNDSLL
Large screens that a line does not name were inactive; ! = not confirmed by another sample. Compounds with a hit are over-represented: about 3.7% of the library has one in this group of screens. Unless noted, calls come from the whole dose curve; as a rule, active = well fitted curve in the direction sought with a large enough effect; inconclusive = small, poorly fitted or top-dose-only effect, or another doubt; inactive = no such curve, though single readings can be large; an effect the other way counts as inactive or inconclusive.

Cc1cccc(CN2CCN(Cc3ccco3)CC2)c1	none
O=C1c2ccccc2NC(c2ccccc2O)N1c1ccc(F)cc1 (stereo unspecified)	BRCA1 expr act 3.98µM
CC(C)(C)C(=O)Nc1nc2c(s1)CN(Cc1ccccc1)CC2	BRCA1 expr act 8.91µM
Cc1nc(SCC(=O)Nc2ccc3c(c2)OCO3)c(C#N)c2c1CCCC2	BRCA1 expr act 7.1µM
COc1ccccc1-c1cc(C(=O)N/N=C/c2ccoc2)c2ccccc2n1	DRD3 antagonist -51
COc1cccc2sc3cc(NCCCN4CCOCC4)ccc3c(=O)c12	BRCA1 expr act 10µM
O=C(Nc1cccc(-c2ccc(N3CCOCC3)nn2)c1)c1ccc(Cl)cc1	none
CC(CN1CCOCC1)OC(=O)c1ccc2c(c1)OCCO2 (stereo unspecified)	BRCA1 expr act 7.9µM
O=C(CCN1CCCCC1)c1ccc2c(c1)OCCO2	RGS4 inh inconclusive, PTHR1 agonist inconclusive, DRD3 antagonist inconclusive
CC(=O)OCCCNc1cc(Sc2ccc(Cl)cc2)c2nonc2c1[N+](=O)[O-]	DRD3 antagonist -118
O=C(Nc1cc(S(=O)(=O)Nc2ccc(Cl)cc2)ccc1O)c1ccc(S(=O)(=O)N2CCCCCC2)cc1	RGS4 inh inconclusive, DRD3 antagonist -50
COc1ccc(C(=O)N(Cc2cc(OC)c(OC)c(OC)c2)CC2CCCO2)cc1 (stereo unspecified)	none (no result: DRD3 antagonist, BRCA1 expr act, B2AR arrestin)
Cc1ccc2c(c1)sc1nc(=O)n(-c3cccc(Cl)c3)c(=O)n12	BRCA1 expr act 1.41µM
COc1ccccc1NS(=O)(=O)c1cc(C(=O)NCCCN2CCCC2=O)ccc1C	none (no result: B2AR arrestin)
O=S(=O)(c1cnc(Cl)c(Cl)c1)N1CCc2ccccc21	none
COc1ccc(F)cc1NC(=O)C1CCN(c2nc(-c3ccc(OC)c(OC)c3)no2)CC1	none (no result: DRD3 antagonist, BRCA1 expr act, B2AR arrestin)
CCN1/C(=C\C=C(C(C)=O)C(C)=O)Sc2ccccc21	none
CC(C)CN(C(=O)CN1C(=O)C2CCCCC2C1=O)c1c(N)n(Cc2ccccc2)c(=O)[nH]c1=O (stereo unspecified)	none
O=C(NNc1ccc(C(F)(F)F)cc1[N+](=O)[O-])c1ccc(NS(=O)(=O)c2ccc(F)cc2)cc1	RGS4 inh inconclusive, DRD3 antagonist -73
COc1cccc(-c2cccc(NC(=O)C3CCN(Cc4ccon4)CC3)c2)c1	none
NC(=O)C1CCN(c2nc(-c3cccs3)cs2)CC1	BRCA1 expr act 1.26µM (no result: D3 ag, DRD3 antagonist)
Clc1ccc(SCCOCCN2CCOCC2)cc1	DRD3 antagonist inconclusive
c1ccc(CCN2CCN=C2Nc2ccccc2)cc1	DRD3 antagonist inconclusive
CC(=O)Nc1sc2c(c1CN1CCCC1)CCCC2	none
OC1CCCN(C(=S)NCc2ccccc2)C1 (stereo unspecified)	DRD3 antagonist -73
COc1ccccc1CNc1ccc(Br)cn1	D3 ag 33
O=C(CC1NCCNC1=O)Nc1cccc(F)c1 (stereo unspecified)	none (no result: DRD3 antagonist, B2AR arrestin)
CSc1cccc(NC(=O)Cn2c(=O)n(Cc3ccccc3)c(=O)c3sc4ccccc4c32)c1	none (no result: DRD3 antagonist, B2AR arrestin)
O=C(NC1CCCCC1)c1ccc2ccccc2c1	BRCA1 expr act 3.2µM (no result: RGS4 inh, B2AR arrestin)
Cc1cc(Br)cc(C)c1OCC(=O)Nc1ccc(S(=O)(=O)Nc2ncccn2)cc1	none (no result: DRD3 antagonist, BRCA1 expr act, B2AR arrestin)
COc1ccc2nc3sc(C(=O)NCCc4ccc(Cl)cc4)cc3cc2c1	none (no result: DRD3 antagonist, B2AR arrestin)
O=C(CCl)Nc1cc2[nH]c(=O)[nH]c2cc1Br	none
O=c1c2ccccc2nnn1-c1ccccc1	none (no result: B2AR arrestin)
COc1ccc2c(=O)c3c(=O)n(CCc4ccccc4)c(C(C)C)nc3oc2c1	none
CCCC(=O)N(C1CC(C)C(C#N)(C#N)C1(C#N)C#N)N(C)C (stereo unspecified)	RGS4 inh inconclusive, DRD3 antagonist -62
CCn1cc(S(=O)(=O)CC(=O)Nc2ccc3c(c2)OCCO3)c2ccccc21	none
CC(C)(C)n1cnc2cc(NCc3cccs3)ccc21	none
Clc1ccc2nc(CN3CCCCC3)cn2c1	DRD3 antagonist inconclusive
CC1(C)CC(C)(c2ccc(O)cc2O)N(c2cccc(Cl)c2)C(=S)N1 (stereo unspecified)	B2AR arrestin inconclusive
COCCn1c(C)cc(/C=C2/NC(=O)N(c3cccc(Cl)c3)C2=O)c1C	BRCA1 expr act 7.94µM
Cc1ccsc1/C=N/n1cnc2sc(C)c(C)c2c1=O	BRCA1 expr act 11.2µM
COc1ccc(C(CNC(=O)CNC(=O)c2cccc(C)c2)N2CCCCC2)cc1 (stereo unspecified)	DRD3 antagonist -51.7 (no result: B2AR arrestin)
CCn1cc(C(=O)NCCCN2CCCC(C)C2)c(=O)c2cc(S(=O)(=O)N3CCOCC3)ccc21 (stereo unspecified)	none
O=C1NC(=S)SC1=Cc1ccc(F)cc1	none (no result: B2AR arrestin)
CCOC(=O)c1ccccc1NC(=O)CSc1nnc(Cc2cccn2C)n1-c1ccc(C)cc1	D3 ag 39
CC(=O)Nc1ccc(S(=O)(=O)N(CCCN2CCOCC2)Cc2cccs2)cc1	none
COC(=O)c1ccc(COC(=O)CNC(=O)C2CCCCC2)cc1	B2AR arrestin inconclusive
OC(COc1ccc(OCC(O)CN2CCCCC2)cc1)CN1CCCCC1 (stereo unspecified)	none
CN(C)c1nc2ccc(OCCN3CCCCC3)cc2s1	DRD3 antagonist -68, BRCA1 expr act 11µM
COc1ccc(Cl)cc1NC(=O)CN(C)C(=O)c1cc2ccccc2cc1O	none
O=c1c2c3c(sc2nnn1Cc1ccc(Br)cc1)CCCC3	none (no result: DRD3 antagonist, BRCA1 expr act, B2AR arrestin)
CC(C)NC(=O)CN1CCN(c2ncccn2)CC1	DRD3 antagonist -54.3
CC(C)N=c1scc(-c2cccs2)n1/N=C/c1ccc(O)c(O)c1O	RGS4 inh inconclusive, D3 ag 64
CCS/C(N)=N/N=C/c1cc(C)ccc1O	DRD3 antagonist -53, BRCA1 expr act inconclusive
Cc1ccc(C2(C)NC(=O)N(CC(=O)NC(=O)NC(C)(C)C)C2=O)cc1 (stereo unspecified)	D3 ag 33
COc1ccc(-c2nnc(SCc3ccccn3)n2C)cc1	BRCA1 expr act 13µM
CN1CCN(C(=O)CC23CC4CC(CC(C4)C2)C3)CC1	DRD3 antagonist -78
COc1ccc(/C=N\NC(=O)C2=NNC(=O)C2C)cc1 (stereo unspecified)	BRCA1 expr act 2.8µM
COc1cc(C(C)=O)ccc1OCCCN1CCC(Cc2ccccc2)CC1	DRD3 antagonist -90.3
N=C1SCC(=O)N1c1nc(-c2ccccc2)cs1	BRCA1 expr act 7.94µM
